Among all 290,000 compounds or so, about 3,000 (1%) were called active. No stated cut-off is given here; in the data, active means inhibition mostly above about 36% (no sharp cut-off); inactive means mostly below about 34%. For the sample, actives were picked, then their nearest neighbours and some compounds at random.
Experiment: inhibition of NOD1-driven NF-kB reporter – cell-based, luminescence, uHTS, primary screen (AID 1578);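 further: HEK-293T reporter cells stimulated with the NOD1 agonist gamma-tri-DAP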
Settings: NOD1-driven NF-kB luciferase reporter cells, at 4 µM, stronger effect = higher value

Row | SMILES | inhibition
1 | Cc1ccccc1NC(=O)CSc1ccc(-c2cccnc2)nn1 | -33.1% (inactive)
2 | Cc1cc(C)n(C(=O)/C(C#N)=N/Nc2cc(Cl)cc(Cl)c2)n1 | 40.4% (active)
3 | Cc1oc2ccc(O)c(CN(C)C)c2c1C(=O)c1ccccc1 | -26.2% (inactive)
4 | Cc1cc(C)nc(/N=C2/NC(=O)CS2)n1 | 11.8% (inactive)
5 | COc1ccc(-n2c(=O)[nH]c3cc(C(=O)NCCc4ccc(Cl)cc4)ccc3c2=O)cc1OC | 7.4% (inactive)
6 | Fc1cnc(N2CCN(c3ccccc3)CC2)nc1N1CCN(c2ccccc2)CC1 | 43.3% (inactive)
7 | CC(Oc1ccc(Cl)cc1Cl)C(=O)NC(=S)N1CCc2ccccc21 (stereo unspecified) | 102% (active)
8 | Cc1cc(C)cc(NC(=S)N2CCN(S(=O)(=O)c3ccccc3)CC2)c1 | -17.6% (inactive)
9 | CCOC(=O)N1C/C(=C\c2ccccc2)C(=O)/C(=C/c2ccccc2)C1 | 41.1% (active)
10 | CCCN(CCC)C(=S)NC(=O)c1ccc(-c2ccccc2)cc1 | 52.6% (active)
11 | O=C(COC(=O)c1cccc(O)c1)NCc1ccc2c(c1)OCO2 | -14.3% (inactive)
12 | Cc1ccc(/C=C2/CCc3c([nH]c4ccccc34)C2=O)cc1 | -61.5% (inactive)
13 | O=C(CCS(=O)(=O)c1cc2c(cc1Cl)NC(=O)CO2)NCc1ccccc1 | 95% (active)
14 | COc1cccc2c1OC1(C)CC2/C(=C(\C)O)C(=O)N1 (stereo unspecified) | -20.8% (inactive)
15 | Cc1cccn2c(=O)c(C=Nc3c(C)n(C)n(-c4ccccc4)c3=O)c(N3CCCC3)nc12 | -3.8% (inactive)
16 | Cc1cc(C)cc(NC(=S)NCc2cccnc2)c1 | -23.4% (inactive)
17 | O=C(/C=C/c1cccnc1)/C=C/c1cccnc1 | 49.7% (active)
18 | COc1ccc(O)c(-c2[nH]ncc2C(=O)c2cccc(C)c2)c1 | -6.8% (inactive)
19 | Cc1nn(C)cc1/C=N\NC(=O)Cc1ccc([N+](=O)[O-])cc1 | -27.7% (inactive)
20 | O=C(CCN1C(=O)C2CC=CCC2C1=O)NC1CCCCC1 (stereo unspecified) | 44.9% (active)
21 | O=C(CCCn1cc([N+](=O)[O-])cn1)Nc1cccnc1 | -11.6% (inactive)

Row | SMILES | inhibition
22 | COc1ccc(/C=C2\CC/C(=C\c3ccc(OC)cc3OC)C2=O)c(OC)c1 | -1.2% (inactive)
23 | Cc1ccc(S(=O)(=O)NCc2ccc(C(=O)N3CCCC3)cc2)cc1 | -46% (inactive)
24 | Cc1ccc(C)c(OCC(O)CNC2CCCC2)c1 (stereo unspecified) | -40.4% (inactive)
25 | O=[N+]([O-])c1cc(CN2CCN(c3ccccc3)CC2)c(O)c2ncccc12 | 31.8% (inactive)
26 | COc1cc(Cl)cc(/C=C/c2ccc3cccc(O)c3n2)c1OC | 8.1% (inactive)
27 | O=C(CN1CCCCCCC1)N/N=C/c1ccc([N+](=O)[O-])o1 | 8.4% (inactive)
28 | O=C(c1cc(-c2ccc(Cl)cc2)n[nH]1)N1CCN(C(=O)c2ccco2)CC1 | 13.4% (inactive)
29 | COc1ccc(CCNC(=O)C(=O)NCC2OCCN2C(=O)c2ccc(Cl)cc2)cc1OC (stereo unspecified) | -3.4% (inactive)
30 | Cc1ccc(Nc2nc(N)nc(CSc3nccn3C)n2)c(C)c1 | -29.9% (inactive)
31 | CC(=O)Nc1cccc(NC(=S)Nc2ccc(F)c(Cl)c2)c1 | 3% (inactive)
32 | Cc1cc(C)cc(C(=O)NC2CC(C)(C)NC(C)(C)C2)c1 | -11.3% (inactive)
33 | O=C(NNC1=Nc2ccccc2SC1)c1ccccc1F | 1.9% (inactive)
34 | CCc1ccc(NC(=O)CN2CCCN(S(=O)(=O)c3ccc(F)cc3)CC2)cc1 | -21.6% (inactive)
35 | Cc1ccccc1C1C(C#N)=C(N)N(N(C)C)C2=C1C(=O)CC(C)(C)C2 (stereo unspecified) | -10.1% (inactive)
36 | O=C(O)C(Cc1ccccc1)N1C(=O)/C(=C/c2cccs2)SC1=S (stereo unspecified) | 3% (inactive)
37 | CCC(=O)Nc1nc2nc(-c3ccccc3)cc(=O)n2[nH]1 | 0.3% (inactive)
38 | CCOC(=O)c1ccc(N/N=C/c2cc(Br)cc([N+](=O)[O-])c2O)cc1 | 97.2% (active)
39 | COc1ccc(C(=O)/C=C/Nc2ccc(S(=O)(=O)Nc3nc(C)cc(C)n3)cc2)cc1OC | -18.8% (inactive)
40 | O=C(N/N=C/c1cn(-c2cccs2)nc1-c1ccccc1)c1ccccc1Br | -30.5% (inactive)
41 | CC(=O)Nc1ccc(NC(=O)c2cc(=O)c3cc(C)c(C)cc3o2)cc1 | -7.3% (inactive)
42 | CCCCOc1nc2ccccc2nc1C(C#N)S(=O)(=O)c1ccccc1 (stereo unspecified) | 79.5% (active)

Row | SMILES | inhibition
43 | CCOC(=O)C1(Cc2ccc(OC)cc2)CCN(C(=O)CCn2cccn2)CC1 | 1.1% (inactive)
44 | O=C(COc1ccccc1Cl)NNC(=O)c1cc(S(=O)(=O)N2CCOCC2)ccc1N1CCCC1 | -47.2% (inactive)
45 | CCOC(=O)c1ccc(NC(=O)COc2ccc(S(=O)(=O)NC(C)(C)C)cc2)cc1 | -33.5% (inactive)
46 | O=C(NC1CC1)c1ccc(CS(=O)c2ccccc2)o1 (stereo unspecified) | -19% (inactive)
47 | Cc1ccccc1C(=O)Nc1ccccn1 | -7.2% (inactive)
48 | Cc1cc(C(=O)NC2CCCN(Cc3ccccc3F)C2)no1 (stereo unspecified) | -19.1% (inactive)
49 | CCOc1cc(C(c2c(C)[nH][nH]c2=O)c2c(C)[nH][nH]c2=O)cc(Cl)c1O | 7.7% (inactive)
50 | Cc1c(CBr)[n+](=O)c2c(n1[O-])C(Br)CCC2Br (stereo unspecified) | -9.7% (inactive)
51 | C=CCNC(=S)N/N=C/c1ccc(-c2ccc(OC)cc2)o1 | 59.5% (active)
52 | O=C(COc1ccc(Br)cc1)NCCCn1ccnc1 | 62.4% (active)
53 | CCOc1ccc(C(=O)C(CN2CCOCC2)c2ccccc2)cc1 (stereo unspecified) | -28.1% (inactive)
54 | O=C(O)c1cccc(NC(=S)N/N=C/c2ccccc2OCc2cccc(Br)c2)c1 | -13.5% (inactive)
55 | O=S(=O)(N/N=C\c1ccc2c(c1)OCO2)c1ccc(F)cc1 | -7.6% (inactive)
56 | O=C(NCc1ccccc1)C1COc2ccccc2O1 (stereo unspecified) | -48.6% (inactive)
57 | O=C(Nc1cccnc1)OC1CCCC1 | -40.3% (inactive)
58 | N#CC(c1nc2ccccc2nc1N1CCCC1)S(=O)(=O)c1ccccc1 (stereo unspecified) | 10.2% (inactive)
59 | COc1cc(C=C(c2nc3ccccc3s2)c2nc3ccccc3s2)ccc1O | 7.4% (inactive)
60 | O=Nc1c(O)n(Cc2ccccc2)c2ccccc12 | 9.5% (inactive)
61 | Cc1cccnc1CN1CCN(C(=O)CCc2nnc(CCc3ccccc3)o2)CC1 | -55.3% (inactive)

Source: PubChem BioAssay AID1578 (Sanford-Burnham Center for Chemical Genomics, 2009)
